Records with an inconclusive call do not appear. Values without a mark were called inactive. The source made the active and inactive calls. The call rests on the fitted dose curve; in most records, active means well fitted cell-killing curve with a large enough effect; inconclusive means small, poorly fitted or top-dose-only effect; inactive means no such curve, though single readings can be large or run the other way.
Potency means the concentration at half of the fitted maximal effect.

The nature of this assay: qHTS of pediatric cancer cell lines to identify multiple opportunities for drug repurposing: Primary screen for NB1643 cells (AID 1347099). Further: nearly all actives have a fitted effect of over 50% in size. To be noted: NB1643 neuroblastoma viability, CellTiter-Glo luminescence, 48 h; series mostly up to 46 µM; activity change, negative = cytotoxic: at the top concentration. The text has this:
Drug repurposing or repositioning has been offered as a strategy for drug development in oncology programs. This approach has special potential for childhood cancers and other rare or orphan diseases, where the expected return on new drug development has been a disincentive to pharmaceuticals. […] In this project we exploit the poly-pharmacology of drugs to discover new indications via phenotypic screening of a panel of 19 well-characterized cell lines derived from solid tumors seen in children and adolescents. The goal is to identify approved drugs with previously unrecognized anticancer properties that has the potential to reveal new mechanisms and biological processes involved in carcinogenesis or drug resistance. We employed a titration-based paradigm (quantitative high-throughput screening or qHTS), where all compounds were tested at multiple concentrations for their effect on cell viability. Concentration-response curves (CRCs) were derived directly from the primary screen, and both potency and efficacy values were used to identify compounds with robust bioactivity profiles. We screened the NIH Chemical Genomics Center (NCGC) Pharmaceutical Collection (NPC) and Mechanism Interrogation Plate (MIPE) small molecule collections of approved and investigational compounds against these cell lines; and measured metabolically active cells after 48 hours of compound treatment as a proxy for cell viability. […] Assay Submitter: Nathalia J. Martinez, National Center for Advancing Translational Sciences, National Institutes of Health, Rockville, MD, USA; email: natalia.martinez@nih.gov Shen, M et al. Quantitative high-throughput phenotypic screening of pediatric cancer cell lines identifies multiple opportunities for drug repurposing. Oncotarget 2017 Dec 19;9(4):4758-4772. PMID 29435139.
The cells were obtained from University of North Carolina (UNC), Pediatric Preclinical Testing Program (PPT), and Coriell Institute (CI). qHTS cell viability assay: Cells were assayed in growth media at a density of 500-1,000 cells/well. Five microliters of cells were dispensed into 1,536-well, white, solid-bottom, TC-treated plates (Greiner Bio One) using a multidrop dispenser and incubated at 37 degrees C, 5% CO2, under a humidified atmosphere for 5 hours. Twenty-three nanoliters of compounds and controls (neutral control DMSO or positive control bortezomib at final concentration of 2.3 µM) were subsequently transferred by Kalypsys pintool. For primary screens, the MIPE collection was tested at 11-point dilutions (final concentrations range from 0.78 nM to 46 µM) and the NPC collection at 8-point dilutions (final concentrations range from 0.59 nM to 46 µM). Compounds tested in follow-up screens were assayed at 11-point dilutions. Cells were incubated for 48 hours, followed by addition of 3 µL of CellTiter-Glo (Promega). After a 15 min incubation at room temperature, samples were analyzed for luminescence intensity using a ViewLux High-throughput CCD imager equipped with clear filters.
In general terms: Quantitative high-throughput screening tests each substance at several concentrations.
`CC(=O)OCC(=O)[C@@]1(O)CC[C@H]2[C@@H]3CCC4=CC(=O)C=C[C@]4(C)[C@H]3[C@@H](O)C[C@@]21C`: the “activity change, negative = cytotoxic” value was -0.265%. Still for that read-out and setting: under `CCOC(=O)/C=C(C)/C=C/C=C(C)/C=C/c1c(C)cc(OC)c(C)c1C` stands 0%; under `CC1=C(C(=O)O)N2C(=O)[C@@H](NC(=O)[C@H](N)c3ccc(O)cc3)[C@H]2SC1`, 6.26%; under `CC(C)N=C(N)/N=C(\N)Nc1ccc(Cl)cc1`, -6.89%. Still for that read-out and setting: under `COc1c2occc2c(OC)c2c(=O)cc(C)oc12` stands 9.1%; under `CN1CCC(=C2c3ccccc3Sc3ccccc32)CC1`, 0%; under `CN1CCC[C@@H]1c1cccnc1`, -4.22%. Same read-out and setting: under `CCCCC(=O)O[C@]1(C(=O)CO)CC[C@H]2[C@@H]3CCC4=CC(=O)CC[C@]4(C)[C@H]3[C@@H](O)C[C@@]21C` stands 22.8%. As to `Nc1ccc(C(=O)Nc2ccccc2N)cc1`, the Potency is 7.5 µM (active). `CC(Cc1ccccc1)(NC(=O)CN)c1ccccc1` (stereo not given): the “activity change, negative = cytotoxic” value is 8.98%. As to `CCOC(=O)n1ccn(C)c1=S`, the “activity change, negative = cytotoxic” value was -14.3%.

Take `CCN(CC)C(=O)N1CCN(C)CC1`: the “activity change, negative = cytotoxic” value is -0.0458%. The same measure, in the same setting: under `NC(CS)C(=O)O` (stereo not given) stands -4.67%; under `CCCCCCCCCCOCC(O)CN` (stereo not given), 0%.

As for `NC(=O)C(=O)N/N=C/c1ccc([N+](=O)[O-])o1`, the Potency is 21.1 µM (active). As to `Nc1ccc(/C=C/c2ccc(N)cc2S(=O)(=O)O)c(S(=O)(=O)O)c1`, the activity change, negative = cytotoxic was 24.7% [at 0.597 µM].

As for `CC(=O)Oc1ccc(C(=C2CCCCC2)c2ccc(OC(C)=O)cc2)cc1`, the “activity change, negative = cytotoxic” value is -2.03%. Turning to `CC(=O)Nc1c(I)cc(I)c(C(=O)O)c1I`, the “activity change, negative = cytotoxic” value was 6.99%.

Consider `O=C(N/N=C/c1ccccc1O)c1ccncc1`, for which the Potency was 3.35 µM (active). With `CNC(=O)CN(CCN(CCN(CC(=O)[O-])CC(=O)NC)CC(=O)[O-])CC(=O)[O-].O.[Gd+3]`, the “activity change, negative = cytotoxic” value was 0.795%. `NC[C@H]1O[C@H](O[C@H]2[C@H](O)[C@@H](O[C@H]3O[C@H](CO)[C@@H](O)[C@H](N)[C@H]3O)[C@H](N)C[C@@H]2N)[C@H](N)[C@@H](O)[C@@H]1O`: the “activity change, negative = cytotoxic” value was 8.83% [at 16.1 µM]. For the molecule `CC(=O)Oc1ccc2c(c1)CC[C@@H]1[C@@H]2CC[C@]2(C)[C@@H](O)CC[C@@H]12`, the “activity change, negative = cytotoxic” value was -13.7%. As for `Cc1cc2c(cc1CC(=O)c1sccc1S(=O)(=O)Nc1onc(C)c1Cl)OCO2`, the “activity change, negative = cytotoxic” value was -1.52%. The same measure, in the same setting: under `COc1cc(C(=S)N2CCOCC2)cc(OC)c1OC` stands 3.83%. Still for that read-out and setting: in the case of `C[C@H](CCC(=O)O)[C@H]1CC[C@H]2[C@@H]3C(=O)C[C@@H]4CC(=O)CC[C@]4(C)[C@H]3CC(=O)[C@]12C` it was 1.98%. Take `CCn1cc(C(=O)O)c(=O)c2cnc(N3CCCC3)nc21`: the activity change, negative = cytotoxic is 1.66% [at 9.22 µM]. Turning to `Nc1ccn([C@@H]2O[C@H](CO)[C@@H](O)C2(F)F)c(=O)n1`, the Potency was 0.0422 µM (active). Take `CC(O)C(=O)O` (stereo not given): the “activity change, negative = cytotoxic” value is 2.01%. The same measure, in the same setting: in the case of `CCOc1ccc(NC(=O)CC(C)O)cc1` (stereo not given) it was -3.15%.

As to `O=C(CCCN1CCC(O)(c2ccc(Br)cc2)CC1)c1ccc(F)cc1`, the Potency was 0.0237 µM (active). Consider `NCCCC[C@H](N[C@@H](CCc1ccccc1)C(=O)O)C(=O)N1CCC[C@H]1C(=O)O`, for which the “activity change, negative = cytotoxic” value is 7.67%. As to `O=C1OC2(c3ccc(O)cc3Oc3cc(O)ccc32)c2ccccc21`, the “activity change, negative = cytotoxic” value was -11.5%. The same measure, in the same setting: under `Cc1cc(O)c(C(C)C)cc1Cl` stands 9.38%; under `C[C@@H]1C[C@H]2[C@@H]3C[C@H](F)C4=CC(=O)C(Cl)=C[C@]4(C)[C@@]3(F)[C@@H](O)C[C@]2(C)[C@@]1(O)C(=O)CO`, -1.54%; under `C=CCc1ccc(O)c(OC)c1`, 3.88%. The same measure, in the same setting: in the case of `CN1C(CCl)Nc2cc(Cl)c(S(N)(=O)=O)cc2S1(=O)=O` (stereo not given) it was 3.48%. Consider `CC(=O)c1ccc2c(c1)N(CCCN1CCC(CCO)CC1)c1ccccc1S2`, for which the “activity change, negative = cytotoxic” value was -1.63%. Consider `COCc1c(C(C)C)nc(C(C)C)c(/C=C/[C@@H](O)C[C@@H](O)CC(=O)O)c1-c1ccc(F)cc1`, for which the Potency was 1.5 µM (active). Regarding `CCN(CC)CCOC(=O)C(c1ccccc1)C1CCCCC1` (stereo not given), the “activity change, negative = cytotoxic” value was 0%. On the same count and under the same terms, in the case of `CCCCCC=CCC=CCCCCCCCC(=O)OCC` it was 8.13%.
